# From the supplement of paper PMC10849652
# About 7,900 targets were measured; listed, in parts, are those with a hit and a random draw of the rest. About 0.6% of all pairs of compound and target were hits. A number with no mark means an inactive call.
# Experiments:
# Assay in all cases: log2 fold change, soluble protein after heating vs DMSO (PISA); higher = thermal stabilisation; K562 cells, 10 uM, 30 min; active = over 0.2 and 3.5 SD of the protein, either way, in both replicates (recomputed)
# [1] = compound: COC1=CC=C(C=C1)CN2C=CC3=C2C=C(C=C3)C(=O)NO
# Outline: (§1)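 For each measurement, 10 μM compound was applied for 30 min to K562 cells at 2×10^6 cells/mL. Aliquots were heated for 3 min across 48°C-58°C, pooled, and extracted in PBS with 0.5% NP-40 at 4°C; the supernatant after 21,000xg for 90 min was soluble protein. This was quantified by TMTpro 16plex LC-MS/MS with channel sums equalised, and thermal stability was reported relative to control samples from duplicates, on a log2 fold-change scale.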
# filanesib = compound: CON(C)C(=O)N1N=C(c2cc(F)ccc2F)S[C@@]1(CCCN)c1ccccc1 [filanesib]
# Outline: as §1
# zotarolimus = compound: CO[C@H]1C[C@@H]2CC[C@@H](C)[C@@](O)(O2)C(=O)C(=O)N2CCCC[C@H]2C(=O)O[C@H]([C@H](C)C[C@@H]2CC[C@H](n3cnnn3)[C@H](OC)C2)CC(=O)[C@H](C)/C=C(\C)[C@@H](O)[C@@H](OC)C(=O)[C@H](C)C[C@H](C)/C=C/C=C/C=C/1C [zotarolimus]
# Outline: as §1
# idasanutlin = compound: COc1cc(C(=O)O)ccc1NC(=O)[C@@H]1N[C@@H](CC(C)(C)C)[C@](C#N)(c2ccc(Cl)cc2F)[C@H]1c1cccc(Cl)c1F [idasanutlin]
# Outline: as §1
# alisertib = compound: COc1cc(Nc2ncc3c(n2)-c2ccc(Cl)cc2C(c2c(F)cccc2OC)=NC3)ccc1C(=O)O [alisertib]
# Outline: as §1
# [2] = compound: COc1cc2nc(-c3cc(F)ccc3O)nc(N[C@@H]3CNC[C@H]3C(C)(C)O)c2cc1OC
# Outline: as §1
# gefitinib = compound: COc1cc2ncnc(Nc3ccc(F)c(Cl)c3)c2cc1OCCCN1CCOCC1 [gefitinib]
# Outline: as §1
# [3] = compound: COc1cccc2cc(-c3nc([C@H]4CC[C@H](C(=O)O)CC4)n4ncnc(N)c34)[nH]c12
# Outline: as §1
# lapatinib = compound: CS(=O)(=O)CCNCc1ccc(-c2ccc3ncnc(Nc4ccc(OCc5cccc(F)c5)c(Cl)c4)c3c2)o1 [lapatinib]
# Outline: as §1
# pictilisib = compound: CS(=O)(=O)N1CCN(Cc2cc3nc(-c4cccc5[nH]ncc45)nc(N4CCOCC4)c3s2)CC1 [pictilisib]
# Outline: as §1
# [4] = compound: CS(=O)(=O)c1ccc(-c2cnc(N)c(C(=O)Nc3ccccc3)n2)cc1
# Outline: as §1
# crizotinib = compound: C[C@@H](Oc1cc(-c2cnn(C3CCNCC3)c2)cnc1N)c1c(Cl)ccc(F)c1Cl [crizotinib]
# Outline: as §1
# [5] = compound: C[C@@H]1COCCN1C2=NC(=NC(=C2)C3(CC3)S(=O)(=O)C)C4=C5C=CNC5=CC=C4
# Outline: as §1
# [6] = compound: C[C@H](C1=CC=C(C=C1)C(=O)NC2=C3C=CNC3=NC=C2)N
# Outline: as §1
# duvelisib = compound: C[C@H](Nc1ncnc2nc[nH]c12)c1cc2cccc(Cl)c2c(=O)n1-c1ccccc1 [duvelisib]
# Outline: as §1
# gandotinib = compound: Cc1cc(Nc2cc(CN3CCOCC3)c3nc(C)c(Cc4ccc(Cl)cc4F)n3n2)n[nH]1 [gandotinib]
# Outline: as §1
# tozasertib = compound: Cc1cc(Nc2cc(N3CCN(C)CC3)nc(Sc3ccc(NC(=O)C4CC4)cc3)n2)n[nH]1 [tozasertib]
# Outline: as §1
# [7] = compound: Cc1cc(SCc2sc(-c3ccc(C(F)(F)F)cc3)nc2C)ccc1OCC(=O)O
# Outline: as §1
# doramapimod = compound: Cc1ccc(-n2nc(C(C)(C)C)cc2NC(=O)Nc2ccc(OCCN3CCOCC3)c3ccccc23)cc1 [doramapimod]
# Outline: as §1
# ispinesib = compound: Cc1ccc(C(=O)N(CCCN)[C@@H](c2nc3cc(Cl)ccc3c(=O)n2Cc2ccccc2)C(C)C)cc1 [ispinesib]
# Outline: as §1
# Chain of UniProt P48449 (P48449 whole entry, looked up): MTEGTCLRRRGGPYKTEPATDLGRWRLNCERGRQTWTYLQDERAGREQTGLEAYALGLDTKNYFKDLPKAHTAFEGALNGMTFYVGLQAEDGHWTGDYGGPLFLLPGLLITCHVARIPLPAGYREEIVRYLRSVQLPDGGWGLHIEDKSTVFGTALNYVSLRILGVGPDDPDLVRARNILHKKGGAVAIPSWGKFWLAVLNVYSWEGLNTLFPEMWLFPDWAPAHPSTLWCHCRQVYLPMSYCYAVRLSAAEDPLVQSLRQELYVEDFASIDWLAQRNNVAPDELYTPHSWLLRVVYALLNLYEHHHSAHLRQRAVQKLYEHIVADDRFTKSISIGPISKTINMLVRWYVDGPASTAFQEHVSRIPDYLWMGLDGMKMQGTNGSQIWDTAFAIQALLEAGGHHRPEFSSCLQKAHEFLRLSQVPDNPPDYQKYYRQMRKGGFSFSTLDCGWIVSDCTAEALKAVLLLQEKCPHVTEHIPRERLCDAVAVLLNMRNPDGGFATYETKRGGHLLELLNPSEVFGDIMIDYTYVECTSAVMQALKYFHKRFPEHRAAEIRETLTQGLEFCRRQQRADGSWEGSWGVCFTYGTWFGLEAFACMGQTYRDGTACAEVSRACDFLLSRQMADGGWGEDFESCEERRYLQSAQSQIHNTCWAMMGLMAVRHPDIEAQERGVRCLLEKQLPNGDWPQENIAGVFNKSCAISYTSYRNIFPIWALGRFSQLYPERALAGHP
# Chain of UniProt Q99661 (Q99661 whole entry, looked up): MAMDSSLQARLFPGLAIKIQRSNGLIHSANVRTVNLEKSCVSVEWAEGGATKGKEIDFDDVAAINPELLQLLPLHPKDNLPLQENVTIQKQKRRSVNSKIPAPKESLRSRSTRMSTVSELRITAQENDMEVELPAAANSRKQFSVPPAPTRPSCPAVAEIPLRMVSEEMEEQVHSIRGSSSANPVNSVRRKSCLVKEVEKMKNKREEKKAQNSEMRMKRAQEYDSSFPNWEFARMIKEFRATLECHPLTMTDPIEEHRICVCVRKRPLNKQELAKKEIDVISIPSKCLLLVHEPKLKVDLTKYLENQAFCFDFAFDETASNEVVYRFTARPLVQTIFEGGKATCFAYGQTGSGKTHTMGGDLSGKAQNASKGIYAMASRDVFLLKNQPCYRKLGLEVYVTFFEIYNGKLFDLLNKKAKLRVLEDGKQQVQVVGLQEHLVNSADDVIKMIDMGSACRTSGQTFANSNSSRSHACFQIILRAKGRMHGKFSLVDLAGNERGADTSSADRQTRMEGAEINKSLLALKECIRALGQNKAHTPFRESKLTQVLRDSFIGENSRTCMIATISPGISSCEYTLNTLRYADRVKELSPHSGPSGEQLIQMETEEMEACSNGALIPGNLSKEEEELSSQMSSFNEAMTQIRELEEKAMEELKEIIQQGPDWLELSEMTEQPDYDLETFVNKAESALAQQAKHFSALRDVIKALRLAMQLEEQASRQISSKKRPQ
# Chain of UniProt O43934 (O43934 whole entry, looked up): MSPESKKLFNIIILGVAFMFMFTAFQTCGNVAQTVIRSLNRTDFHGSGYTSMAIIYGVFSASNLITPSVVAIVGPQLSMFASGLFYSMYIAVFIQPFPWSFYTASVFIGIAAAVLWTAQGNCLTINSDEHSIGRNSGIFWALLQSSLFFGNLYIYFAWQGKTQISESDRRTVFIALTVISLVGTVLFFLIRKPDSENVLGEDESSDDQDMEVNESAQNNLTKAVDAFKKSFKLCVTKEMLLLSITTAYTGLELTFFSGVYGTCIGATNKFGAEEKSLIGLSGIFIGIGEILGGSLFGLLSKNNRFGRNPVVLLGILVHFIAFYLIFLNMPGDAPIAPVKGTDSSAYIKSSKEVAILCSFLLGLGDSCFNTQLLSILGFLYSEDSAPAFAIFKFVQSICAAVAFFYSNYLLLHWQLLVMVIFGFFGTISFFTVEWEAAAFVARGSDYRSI
# Chain of UniProt P32019 (P32019 whole entry, looked up): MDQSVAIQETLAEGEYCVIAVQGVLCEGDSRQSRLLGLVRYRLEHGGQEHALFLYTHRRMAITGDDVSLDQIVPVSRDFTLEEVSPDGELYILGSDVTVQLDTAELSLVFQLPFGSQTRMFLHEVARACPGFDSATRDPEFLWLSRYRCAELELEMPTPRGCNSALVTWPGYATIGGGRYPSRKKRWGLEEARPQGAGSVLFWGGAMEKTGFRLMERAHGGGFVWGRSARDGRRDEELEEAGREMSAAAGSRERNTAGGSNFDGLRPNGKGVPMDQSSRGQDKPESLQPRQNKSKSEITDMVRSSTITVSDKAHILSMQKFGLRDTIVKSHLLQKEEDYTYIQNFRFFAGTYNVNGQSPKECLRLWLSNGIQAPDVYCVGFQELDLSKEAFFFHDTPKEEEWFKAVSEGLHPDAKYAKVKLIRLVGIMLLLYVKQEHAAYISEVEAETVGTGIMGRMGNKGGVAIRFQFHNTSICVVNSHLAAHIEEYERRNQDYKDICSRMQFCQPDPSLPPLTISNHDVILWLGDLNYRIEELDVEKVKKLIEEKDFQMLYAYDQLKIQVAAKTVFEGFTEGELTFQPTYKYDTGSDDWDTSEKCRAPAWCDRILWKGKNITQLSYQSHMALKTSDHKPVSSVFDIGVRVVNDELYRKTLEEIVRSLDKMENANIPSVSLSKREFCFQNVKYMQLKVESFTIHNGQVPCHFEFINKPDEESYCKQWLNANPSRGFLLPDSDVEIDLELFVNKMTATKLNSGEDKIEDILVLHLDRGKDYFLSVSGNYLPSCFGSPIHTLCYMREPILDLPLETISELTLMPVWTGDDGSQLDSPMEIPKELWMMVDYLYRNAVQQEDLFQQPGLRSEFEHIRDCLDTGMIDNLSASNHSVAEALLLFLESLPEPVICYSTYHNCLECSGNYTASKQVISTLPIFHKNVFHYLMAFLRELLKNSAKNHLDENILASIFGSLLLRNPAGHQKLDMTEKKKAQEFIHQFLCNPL
# Chain of UniProt P10620 (P10620 whole entry, looked up): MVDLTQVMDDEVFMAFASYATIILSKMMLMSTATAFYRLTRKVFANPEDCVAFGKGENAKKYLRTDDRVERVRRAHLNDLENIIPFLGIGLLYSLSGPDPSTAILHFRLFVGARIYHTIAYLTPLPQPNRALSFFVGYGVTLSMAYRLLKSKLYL
# Chain of UniProt Q6P9B6 (Q6P9B6 whole entry, looked up): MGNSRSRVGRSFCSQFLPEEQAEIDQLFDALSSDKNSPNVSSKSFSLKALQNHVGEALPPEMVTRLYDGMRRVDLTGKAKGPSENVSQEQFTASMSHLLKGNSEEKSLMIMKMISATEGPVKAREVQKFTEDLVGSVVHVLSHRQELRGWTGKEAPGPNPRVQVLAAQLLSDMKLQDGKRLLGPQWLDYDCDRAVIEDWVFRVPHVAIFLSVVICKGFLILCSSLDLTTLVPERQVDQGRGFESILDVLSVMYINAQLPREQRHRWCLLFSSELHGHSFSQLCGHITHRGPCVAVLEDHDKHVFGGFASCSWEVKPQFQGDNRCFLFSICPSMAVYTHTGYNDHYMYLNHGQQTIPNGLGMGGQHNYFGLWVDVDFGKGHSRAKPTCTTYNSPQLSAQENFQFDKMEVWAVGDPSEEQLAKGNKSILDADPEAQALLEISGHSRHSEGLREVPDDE
# Chain of UniProt O95372 (O95372 whole entry, looked up): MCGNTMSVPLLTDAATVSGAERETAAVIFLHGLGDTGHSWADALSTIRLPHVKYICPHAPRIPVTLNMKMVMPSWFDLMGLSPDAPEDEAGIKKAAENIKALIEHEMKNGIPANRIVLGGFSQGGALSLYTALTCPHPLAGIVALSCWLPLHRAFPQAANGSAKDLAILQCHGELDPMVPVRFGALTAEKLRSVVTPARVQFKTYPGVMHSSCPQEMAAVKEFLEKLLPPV
# Chain of UniProt Q8NC56 (Q8NC56 whole entry, looked up): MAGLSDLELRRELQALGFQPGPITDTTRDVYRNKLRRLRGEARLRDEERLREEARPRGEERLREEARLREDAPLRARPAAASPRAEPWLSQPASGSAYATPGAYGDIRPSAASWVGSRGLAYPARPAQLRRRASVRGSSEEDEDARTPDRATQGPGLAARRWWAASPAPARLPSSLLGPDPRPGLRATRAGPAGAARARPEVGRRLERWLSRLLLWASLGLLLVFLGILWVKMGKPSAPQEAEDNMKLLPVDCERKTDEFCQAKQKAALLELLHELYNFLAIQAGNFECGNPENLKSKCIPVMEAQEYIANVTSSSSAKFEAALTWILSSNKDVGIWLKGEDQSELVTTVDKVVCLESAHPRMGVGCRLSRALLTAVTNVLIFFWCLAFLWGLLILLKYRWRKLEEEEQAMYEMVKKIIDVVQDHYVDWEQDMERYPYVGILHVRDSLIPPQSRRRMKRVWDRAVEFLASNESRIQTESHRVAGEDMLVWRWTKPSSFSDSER
# Chain of UniProt Q9NQ29 (Q9NQ29 whole entry, looked up): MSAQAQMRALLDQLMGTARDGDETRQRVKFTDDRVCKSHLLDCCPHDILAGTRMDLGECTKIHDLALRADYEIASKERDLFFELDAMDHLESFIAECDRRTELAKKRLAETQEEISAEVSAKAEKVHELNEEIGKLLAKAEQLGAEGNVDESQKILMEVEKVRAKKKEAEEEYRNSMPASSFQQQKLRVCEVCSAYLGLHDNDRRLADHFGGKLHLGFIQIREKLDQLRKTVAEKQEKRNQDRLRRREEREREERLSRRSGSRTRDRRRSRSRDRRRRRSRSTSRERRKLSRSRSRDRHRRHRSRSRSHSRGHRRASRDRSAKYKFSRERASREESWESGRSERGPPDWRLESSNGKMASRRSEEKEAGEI
# Chain of UniProt Q9H3F6 (Q9H3F6 whole entry, looked up): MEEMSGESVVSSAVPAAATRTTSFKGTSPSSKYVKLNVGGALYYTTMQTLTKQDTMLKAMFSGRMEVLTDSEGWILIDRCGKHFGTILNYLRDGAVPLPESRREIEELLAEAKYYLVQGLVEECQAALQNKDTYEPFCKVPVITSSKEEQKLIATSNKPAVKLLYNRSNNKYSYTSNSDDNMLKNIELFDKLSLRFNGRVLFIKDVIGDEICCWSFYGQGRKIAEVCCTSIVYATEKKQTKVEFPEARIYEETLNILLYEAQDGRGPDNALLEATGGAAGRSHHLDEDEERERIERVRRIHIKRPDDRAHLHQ
Target,log2 fold change [1],log2 fold change (filanesib),log2 fold change (zotarolimus),log2 fold change (idasanutlin),log2 fold change (alisertib),log2 fold change [2],log2 fold change (gefitinib),log2 fold change [3],log2 fold change (lapatinib),log2 fold change (pictilisib),log2 fold change [4],log2 fold change (crizotinib),log2 fold change [5],log2 fold change [6],log2 fold change (duvelisib),log2 fold change (gandotinib),log2 fold change (tozasertib),log2 fold change [7],log2 fold change (doramapimod),log2 fold change (ispinesib)
INPP5B (UniProt P32019),0,-0.015,0.002,-0.003,0.03,0.052,-0.008,-0.043,0.006,0.04,0.057,-0.096,-0.02,0.042,-0.045,0.017,0.151,0.029,0.095,-0.005
MFSD11 (UniProt O43934),-0.029,-0.464 (active),-0.003,-0.055,-0.009,-0.046,-0.064,-0.002,0.041,0.02,-0.098,-0.683 (active),-0.223,0.074,0.03,0.036,-0.109,-0.063,0.008,
MEAK7 (UniProt Q6P9B6),-0.046,-0.109,-0.002,-0.013,-0.012,-0.101,-0.142,-0.055,0.087,-0.063,-0.005,-0.259 (active),0.049,0.005,0.121,-0.224,0.018,0.024,0.031,-0.139
KIF2C (UniProt Q99661),0.063,-0.033,0.001,-0.046,-0.008,0.09,0.006,-0.081,-0.048,0.008,-0.016,-0.171,-0.028,0.012,-0.048,-0.065,-0.035,0.082,0.007,-0.028
MGST1 (UniProt P10620),0.039,-0.019,0.006,-0.06,0.013,0.152,-0.036,-0.043,-0.009,0.112,-0.006,0.152,-0.01,-0.257 (active),-0.042,0.044,-0.111,-0.123,-0.053,-0.027
MAIP1 (UniProt Q8WWC4),0.054,-0.12,-0.025,-0.033,-0.047,-0.088,-0.002,0.095,0.036,0.01,0.071,-0.114,0.062,-0.072,0.025,-0.025,0.027,-0.005,-0.008,-0.21
KHDC4 (UniProt Q7Z7F0),0.14,-0.025,0.035,-0.043,-0.003,0.025,0.015,-0.026,-0.025,-0.028,0.045,-0.091,0,-0.074,0.255,-0.052,0.013,0.207,-0.054,0.027
MIF (UniProt P14174),0.027,0.024,0.029,0.043,0.043,-0.082,0.082,-0.043,-0.034,-0.141,-0.027,0.025,0.111,-0.048,0.197,0.079,-0.019,-0.025,-0.019,0.055
LIMA1 isoform 4 (UniProt Q9UHB6),-0.044,0.178,0.021,0.008,-0.028,0.171,0.077,0.11,-0.126,-0.1,-0.076,0.001,-0.04,-0.057,0.003,0.019,0.027,-0.036,-0.023,0.185
LYPLA2 (UniProt O95372),0.188,0.014,0.002,0.027,0.121,-0.23,0.047,0.044,-0.048,-0.026,-0.028,0.005,0.299,-0.08,0.189,-0.094,0.056,0.066,0.016,0.172
KNTC1 (UniProt P50748),0.03,-0.008,0,-0.082,-0.035,0.036,0.175,-0.037,0.008,0.007,0.038,-0.178,-0.002,0.045,0.061,-0.162,0.014,0.012,-0.01,-0.086
LUC7L (UniProt Q9NQ29),-0.094,0.178,-0.013,0.052,-0.07,0.024,-0.104,0.017,0.007,0.092,-0.009,-0.028,-0.033,-0.001,-0.042,0.199,0.06,0.033,0.029,-0.007
KCTD10 (UniProt Q9H3F6),0.086,0.177,-0.095,-0.049,-0.06,0.079,-0.03,-0.105,0.001,-0.039,-0.035,0.097,-0.027,-0.13,0.05,0.042,0.035,-0.01,-0.042,0.108
LRBA (UniProt P50851),-0.004,-0.06,0.002,-0.113,-0.017,0.029,-0.008,0.031,0.009,-0.015,0.018,-0.054,0.037,-0.005,0.012,-0.094,-0.006,0.011,0.012,-0.078
LSS (UniProt P48449),0.205,0.026,-0.027,-0.116,0.121,0.16,0.126,-0.014,0.02,0.07,0.043,0.77 (active),0.081,0.02,0.044,0.044,0.103,0.017,0.024,0.111
LEMD2 (UniProt Q8NC56),-0.051,-0.211,0,-0.008,0.044,-0.271,0.061,0.047,0.133,-0.007,-0.001,-0.286 (active),0.084,-0.057,-0.016,-0.17,0.008,0.109,0.079,-0.438 (active)
